# Source: PubChem BioAssay
# The source made the active and inactive calls.
# Tests used:
# [1] = test system: PRMT1 (protein arginine N-methyltransferase 1); test: PRMT1 binders on small-molecule microarrays, primary screen, biochemical, small-molecule microarray, 635 nm fluorescence (AID 1088); details: small-molecule microarray binding, higher = more signal;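 also: binding of Prmt1 protein to compounds spotted on small-molecule microarray slides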
# [2] = yeast growth modulation, basal conditions, primary screen, YJM789 clinical isolate, OD600, 24 h (AID 1089);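 also: growth of clinical yeast isolate S. cerevisiae YJM 789 seeded 1000 cells per well; test concentration not given here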; details: S. cerevisiae YJM789 growth, higher = more signal, called active from +8 up or from −8 down
# [3] = fission yeast growth modulation, primary screen, strain 972, OD600, 24 h, no modulator (AID 1090);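 also: basal condition with compound alone and no growth modifier present; test concentration not given here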; details: S. pombe 972 growth, higher = more signal, called active from +8 up or from −8 down
# [4] = S. cerevisiae growth modulation with rapamycin, primary screen, strain BY4716, OD600, 96 h (AID 1091); details: higher = more signal, called active from +8 up or from −8 down; also: test concentration not given here
# [5] = biological target: Torsin-1A-interacting protein 2 (Homo sapiens) (UniProt Q8NFQ8); test: LULL1 binders on small-molecule microarray, primary screen, cell lysate, human LULL1 lysate, 635/667 nm fluorescence (AID 1092); details: hLULL1 lysate binding, 635 nm fluorescence, higher = more signal;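 also: probe is lysate of COS7 cells overexpressing human LULL1; score merges per-feature 667 nm fluorescence with signal-to-noise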
# Sequence of Torsin-1A-interacting protein 2 (Homo sapiens) (Q8NFQ8 whole entry, looked up): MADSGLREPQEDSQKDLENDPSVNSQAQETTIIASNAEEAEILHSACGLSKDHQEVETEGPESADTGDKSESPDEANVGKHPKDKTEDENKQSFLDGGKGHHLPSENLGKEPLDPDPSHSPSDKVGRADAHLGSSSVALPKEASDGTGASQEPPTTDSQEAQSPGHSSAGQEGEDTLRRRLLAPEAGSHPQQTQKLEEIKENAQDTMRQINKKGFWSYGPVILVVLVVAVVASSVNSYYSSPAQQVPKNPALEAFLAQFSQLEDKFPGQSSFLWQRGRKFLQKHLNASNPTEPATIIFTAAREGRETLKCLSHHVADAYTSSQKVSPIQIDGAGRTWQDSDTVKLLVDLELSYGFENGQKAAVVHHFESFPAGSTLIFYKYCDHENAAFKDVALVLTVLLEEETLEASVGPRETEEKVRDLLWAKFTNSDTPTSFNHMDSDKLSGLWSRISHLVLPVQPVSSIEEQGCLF
# [6] = E. coli growth modulation, two-sided OD650, primary screen, E. coli filamentation project, strain DRC41, 24 h (AID 1093); details: OD650, 24 h, higher = more signal, called active from +8 up or from −8 down;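 also: MC1000 strain lacking acrAB efflux and sulA so SOS filamentation is blocked; test concentration not given here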
# [7] = small-molecule microarray binders of probe aLefty2, primary screen, biochemical, biotinylated probe, 635/667 nm fluorescence (AID 1094); details: higher = more signal;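 also: score merges spot fluorescence near 667 nm with spot signal-to-noise ratio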
# [8] = test system: Noggin (protein binding on small-molecule microarray); test: Noggin binders on small-molecule microarray, primary screen, biochemical, 635/667 nm fluorescence (AID 1095); details: 635 nm fluorescence, higher = more signal;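 also: score merges 667 nm feature fluorescence with signal to noise over triplicate slides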
# [9] = biological target: Neurogenic locus notch homolog protein 3 (Homo sapiens) (UniProt Q9UM47); test: NOTCH3 binders on small-molecule microarray, primary screen, biochemical, 635/667 nm fluorescence (AID 1096); details: NOTCH3 binding, 635 nm fluorescence, higher = more signal
# Sequence of Neurogenic locus notch homolog protein 3 (Homo sapiens) (Q9UM47 whole entry, looked up): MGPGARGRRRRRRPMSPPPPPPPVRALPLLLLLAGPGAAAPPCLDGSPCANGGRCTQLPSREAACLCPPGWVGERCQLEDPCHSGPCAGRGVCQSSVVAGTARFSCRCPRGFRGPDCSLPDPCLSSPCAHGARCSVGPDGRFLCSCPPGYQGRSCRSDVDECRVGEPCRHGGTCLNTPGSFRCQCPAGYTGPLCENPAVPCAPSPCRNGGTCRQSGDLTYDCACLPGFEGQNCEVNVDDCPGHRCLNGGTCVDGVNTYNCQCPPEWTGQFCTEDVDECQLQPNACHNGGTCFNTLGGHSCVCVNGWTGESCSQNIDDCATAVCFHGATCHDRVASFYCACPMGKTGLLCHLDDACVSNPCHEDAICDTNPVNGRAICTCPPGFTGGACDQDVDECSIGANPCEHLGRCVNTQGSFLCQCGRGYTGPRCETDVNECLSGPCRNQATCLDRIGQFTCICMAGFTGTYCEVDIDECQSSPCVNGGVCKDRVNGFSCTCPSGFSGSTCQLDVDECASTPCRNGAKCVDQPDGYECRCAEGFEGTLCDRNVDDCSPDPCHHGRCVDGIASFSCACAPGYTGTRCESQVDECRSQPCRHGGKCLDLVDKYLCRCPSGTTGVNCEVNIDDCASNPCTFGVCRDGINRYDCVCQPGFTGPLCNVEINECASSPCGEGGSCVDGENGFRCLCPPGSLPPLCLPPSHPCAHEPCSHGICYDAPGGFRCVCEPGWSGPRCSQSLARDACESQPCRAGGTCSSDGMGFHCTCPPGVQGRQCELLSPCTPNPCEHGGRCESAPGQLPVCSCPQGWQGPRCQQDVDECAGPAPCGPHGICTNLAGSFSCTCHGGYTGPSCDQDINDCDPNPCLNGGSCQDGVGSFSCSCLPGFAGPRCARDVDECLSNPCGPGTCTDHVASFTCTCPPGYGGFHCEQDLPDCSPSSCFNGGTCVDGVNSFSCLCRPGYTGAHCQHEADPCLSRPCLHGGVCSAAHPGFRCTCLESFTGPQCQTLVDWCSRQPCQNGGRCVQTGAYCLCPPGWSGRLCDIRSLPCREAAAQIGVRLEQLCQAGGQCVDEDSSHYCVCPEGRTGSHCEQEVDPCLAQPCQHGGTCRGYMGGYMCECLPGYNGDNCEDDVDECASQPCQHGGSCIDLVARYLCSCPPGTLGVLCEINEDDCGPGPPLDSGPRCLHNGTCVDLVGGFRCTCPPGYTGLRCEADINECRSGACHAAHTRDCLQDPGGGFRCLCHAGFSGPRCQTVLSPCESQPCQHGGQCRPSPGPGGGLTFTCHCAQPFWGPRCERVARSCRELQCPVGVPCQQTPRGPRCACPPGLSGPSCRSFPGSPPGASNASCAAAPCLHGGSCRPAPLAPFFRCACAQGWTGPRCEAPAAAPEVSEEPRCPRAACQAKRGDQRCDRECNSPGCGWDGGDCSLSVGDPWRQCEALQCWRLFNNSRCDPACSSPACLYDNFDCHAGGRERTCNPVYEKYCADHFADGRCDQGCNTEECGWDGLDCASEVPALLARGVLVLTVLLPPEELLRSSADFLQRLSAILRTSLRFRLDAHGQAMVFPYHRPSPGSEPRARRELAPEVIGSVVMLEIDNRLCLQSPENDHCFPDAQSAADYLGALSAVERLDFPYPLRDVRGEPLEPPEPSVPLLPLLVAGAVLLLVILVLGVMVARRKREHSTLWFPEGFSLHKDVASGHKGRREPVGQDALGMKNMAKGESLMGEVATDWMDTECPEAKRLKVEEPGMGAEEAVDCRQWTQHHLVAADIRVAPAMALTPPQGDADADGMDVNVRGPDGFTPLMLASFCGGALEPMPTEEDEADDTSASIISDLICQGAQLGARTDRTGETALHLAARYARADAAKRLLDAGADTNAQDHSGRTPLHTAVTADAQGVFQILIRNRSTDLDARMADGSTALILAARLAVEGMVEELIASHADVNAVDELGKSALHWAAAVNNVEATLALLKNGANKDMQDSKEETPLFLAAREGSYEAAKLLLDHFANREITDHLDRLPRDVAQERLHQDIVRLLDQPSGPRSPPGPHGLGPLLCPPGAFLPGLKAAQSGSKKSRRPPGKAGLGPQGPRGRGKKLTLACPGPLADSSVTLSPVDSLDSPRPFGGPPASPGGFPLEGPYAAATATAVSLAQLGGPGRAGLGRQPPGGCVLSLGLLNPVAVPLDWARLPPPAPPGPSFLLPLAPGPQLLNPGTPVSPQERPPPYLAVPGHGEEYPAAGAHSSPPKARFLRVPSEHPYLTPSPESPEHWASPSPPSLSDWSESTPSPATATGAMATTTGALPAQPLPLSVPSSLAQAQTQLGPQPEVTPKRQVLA
# [10] = small-molecule microarray binders of probe aEGFR, primary screen, biochemical, biotinylated probe, 635/667 nm fluorescence (AID 1097); details: higher = more signal;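 also: probe is a biotinylated anti-EGFR antibody binding compounds printed on slides; score combines fluorescence near 667 nm and signal to noise of each spot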
# [11] = test system: Plasmodium falciparum Sir2 (PF13_0152, Sir2A); test: pfSir2 binders on small-molecule microarrays, primary screen, biochemical, small-molecule microarray, 635 nm fluorescence (AID 1098); details: small-molecule microarray binding, fluorescence 635 nm; higher = more signal;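 also: score merges spot fluorescence intensity with its signal-to-noise ratio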
# [12] = small-molecule microarray binders of probe aDKK1, primary screen, biochemical, biotinylated probe, 635/667 nm fluorescence (AID 1099); details: higher = more signal;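 also: score merges 667nm spot fluorescence with signal to noise across triplicate slides; reference of the scale not given here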
# [13] = small-molecule microarray binders of probe aCHRDL2, primary screen, biochemical, biotinylated probe, 635/667 nm fluorescence (AID 1100); details: higher = more signal
# [14] = splicing luciferase reporter signal modulators, primary screen, spliceosome inhibition project, cell-based, HEK293, splice +/- reporter (AID 1101); details: luminescence, 24 h, higher = more signal, called active from +8 up or from −8 down;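 also: HEK293 cells carrying a splicing-competent luciferase reporter gene; test concentration not given here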
# [15] = biological target: Fibroblast growth factor 10 (Homo sapiens) (UniProt O15520); test: FGF10 binders on small-molecule microarrays, primary screen, biochemical, small-molecule microarray, 635 nm fluorescence (AID 1102); details: FGF10 binding, fluorescence 635 nm, higher = more signal
# Sequence of Fibroblast growth factor 10 (Homo sapiens) (O15520 whole entry, looked up): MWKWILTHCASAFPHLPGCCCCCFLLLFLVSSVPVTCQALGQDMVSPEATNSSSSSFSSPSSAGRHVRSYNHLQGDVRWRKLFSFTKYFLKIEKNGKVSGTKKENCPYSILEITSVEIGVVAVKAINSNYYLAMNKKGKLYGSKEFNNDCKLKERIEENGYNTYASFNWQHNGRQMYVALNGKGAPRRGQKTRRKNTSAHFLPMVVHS
# [16] = test system: glycogen synthase kinase-3 (GSK3A per assay name; protocol says GSK3B); test: GSK3 binders on small-molecule microarrays, primary screen, biochemical, small-molecule microarray, 635 nm fluorescence, GSK3A (AID 1103); details: small-molecule microarray binding, fluorescence 635 nm; higher = more signal; also: the record names both GSK3A and GSK3B
# [17] = biological target: Epidermal growth factor receptor (Homo sapiens) (UniProt P00533); test: EGFR binders on small-molecule microarrays, primary screen, biochemical, small-molecule microarray, 635 nm fluorescence (AID 1104); details: EGFR binding, higher = more signal;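 also: score merges 667 nm emission intensity with spot signal to noise over triplicate slides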
# Sequence of Epidermal growth factor receptor (Homo sapiens) (P00533 whole entry, looked up): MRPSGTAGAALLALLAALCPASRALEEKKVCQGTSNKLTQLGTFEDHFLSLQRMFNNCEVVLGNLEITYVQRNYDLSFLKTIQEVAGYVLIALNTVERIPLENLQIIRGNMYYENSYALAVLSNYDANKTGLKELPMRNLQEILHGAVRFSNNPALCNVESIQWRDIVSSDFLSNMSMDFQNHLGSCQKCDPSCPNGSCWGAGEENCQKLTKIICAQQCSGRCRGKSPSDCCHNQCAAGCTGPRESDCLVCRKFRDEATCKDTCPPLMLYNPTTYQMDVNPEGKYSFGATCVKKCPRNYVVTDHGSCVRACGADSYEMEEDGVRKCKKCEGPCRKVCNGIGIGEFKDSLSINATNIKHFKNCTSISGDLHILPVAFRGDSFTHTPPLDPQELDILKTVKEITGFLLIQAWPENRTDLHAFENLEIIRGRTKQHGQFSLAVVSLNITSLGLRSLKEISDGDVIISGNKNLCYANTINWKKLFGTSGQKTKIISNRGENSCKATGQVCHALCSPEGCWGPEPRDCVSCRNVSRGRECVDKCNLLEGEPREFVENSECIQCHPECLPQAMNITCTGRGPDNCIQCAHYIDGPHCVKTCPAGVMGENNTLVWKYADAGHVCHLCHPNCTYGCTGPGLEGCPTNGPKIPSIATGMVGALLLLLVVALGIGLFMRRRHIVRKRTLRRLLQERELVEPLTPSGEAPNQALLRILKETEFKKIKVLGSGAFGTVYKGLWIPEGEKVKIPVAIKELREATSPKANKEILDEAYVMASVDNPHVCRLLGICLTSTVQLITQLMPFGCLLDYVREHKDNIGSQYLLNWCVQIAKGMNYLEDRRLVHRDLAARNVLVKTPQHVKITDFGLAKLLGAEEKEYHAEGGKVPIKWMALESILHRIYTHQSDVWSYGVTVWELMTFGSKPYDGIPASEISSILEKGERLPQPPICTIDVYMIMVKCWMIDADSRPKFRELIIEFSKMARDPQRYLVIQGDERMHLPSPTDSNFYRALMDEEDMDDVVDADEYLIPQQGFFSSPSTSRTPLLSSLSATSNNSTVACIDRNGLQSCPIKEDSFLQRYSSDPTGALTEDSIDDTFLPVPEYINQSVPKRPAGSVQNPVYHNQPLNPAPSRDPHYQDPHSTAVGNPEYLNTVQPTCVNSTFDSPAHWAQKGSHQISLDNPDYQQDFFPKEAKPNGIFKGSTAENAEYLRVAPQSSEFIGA
# [18] = biological target: Follistatin-related protein 3 (Homo sapiens) (UniProt O95633); test: FSTL3 binders on small-molecule microarrays, primary screen, biochemical, small-molecule microarray, 635 nm fluorescence (AID 1105); details: FSTL3 binding, higher = more signal;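 also: score merges emission near 667 nm and signal to noise per printed spot across three slides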
# Sequence of Follistatin-related protein 3 (Homo sapiens) (O95633 whole entry, looked up): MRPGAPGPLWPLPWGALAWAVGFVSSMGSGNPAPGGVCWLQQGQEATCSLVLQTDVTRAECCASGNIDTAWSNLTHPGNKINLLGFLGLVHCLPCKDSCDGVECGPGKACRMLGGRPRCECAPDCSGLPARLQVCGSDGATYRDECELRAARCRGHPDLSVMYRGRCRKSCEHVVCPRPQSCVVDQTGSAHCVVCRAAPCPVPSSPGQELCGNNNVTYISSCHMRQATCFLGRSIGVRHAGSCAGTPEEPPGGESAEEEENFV
# [19] = biological target: Dickkopf-related protein 1 (Homo sapiens) (UniProt O94907); test: DKK1 binders on small-molecule microarrays, primary screen, biochemical, small-molecule microarray, 635 nm fluorescence scan (AID 1106); details: DKK1 binding, higher = more signal;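 also: score merges emission near 667 nm with signal to noise over three replicate slides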
# Sequence of Dickkopf-related protein 1 (Homo sapiens) (O94907 whole entry, looked up): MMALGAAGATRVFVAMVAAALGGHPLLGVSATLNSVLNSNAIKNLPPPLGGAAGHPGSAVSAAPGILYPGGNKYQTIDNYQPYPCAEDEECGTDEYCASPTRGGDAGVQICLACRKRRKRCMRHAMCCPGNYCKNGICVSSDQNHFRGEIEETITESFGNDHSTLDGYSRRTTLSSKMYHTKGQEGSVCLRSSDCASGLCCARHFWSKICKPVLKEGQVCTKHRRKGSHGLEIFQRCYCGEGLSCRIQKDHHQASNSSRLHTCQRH
# [20] = test system: Inhibin beta A chain (activin A); test: INHBA (activin A) binders on microarrays, primary screen, biochemical, small-molecule microarray, 635 nm fluorescence scan (AID 1107); details: small-molecule microarray binding, higher = more signal;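 also: mouse activin A protein probed at 4.33 µg/mL on printed slides; score merges bound-protein fluorescence near 667 nm with spot signal-to-noise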
SMILES,composite z-score [1],z-score [2],z-score [3],z-score [4],composite z-score [5],z-score [6],composite z-score [7],composite z-score [8],composite z-score [9],composite z-score [10],composite z-score [11],composite z-score [12],composite z-score [13],z-score [14],composite z-score [15],composite z-score [16],composite z-score [17],composite z-score [18],composite z-score [19],composite z-score [20]
COCCOC(=O)N1C(=O)[C@@]2(c3ccccc31)[C@H](c1ccc(OCCO)cc1)N1[C@H](c3ccccc3)[C@H](c3ccccc3)OC(=O)[C@H]1[C@@H]2C(=O)N1CCN(c2ncccn2)CC1,1.54,1.52 (inactive),1.01 (inactive),5.4 (inactive),2.5,0.374 (inactive),0.101,1.34,1.05,0.241,1.22,0.639,0.539,-0.483 (inactive),1.42,1.34,0.791,1.44,1.09,0.943
CC(c1ccccc1)C(O)C1C=CC2C(=O)N(c3ccccc3)C(=O)C2N1Nc1ccc(C#N)cc1 (stereo not given),1.55,-2.46 (inactive),1.16 (inactive),37.9 (active),3.88,0.939 (inactive),0.123,0.562,1.04,0.066,1.27,0.0897,0.582,-0.44 (inactive),0.975,1.32,0.702,1.48,-0.163,0.251
[N-]=[N+]=NCc1ccccc1[C@@H]1OC(c2ccc(OCCCO)cc2)=N[C@]1(Cc1ccccc1)C(=O)NCc1ccccc1,0.872,1.26 (inactive),0.8 (inactive),8.96 (active),3.12,0.615 (inactive),0.239,-0.0171,0.672,-0.117,0.869,-0.0406,0.996,-1.29 (inactive),0.769,0.113,0.131,0.529,-0.154,0.656
COc1ccc([Si](C)(C)[C@H]2[C@H](CCn3cc([C@H](O)c4ccccc4)nn3)O[C@@]3(C(=O)N(C)c4c(Br)cc(C)cc43)[C@@H]2C)cc1,0.661,0.31 (inactive),0.467 (inactive),1.34 (inactive),-0.168,0.832 (inactive),-0.138,1.96,-0.615,-0.179,-0.34,-0.189,0.387,-0.923 (inactive),0.574,0.0322,-0.597,-0.499,0.335,0.227
O=C1c2ccccc2[C@@]2(Cc3ccccc3N(Cc3ccccc3)C2=O)[C@H](c2ccc(CO)cc2)N1Cc1ccccc1,0.131,-0.82 (inactive),-0.678 (inactive),15.9 (active),0.118,-0.737 (inactive),-0.0321,-0.945,-1.15,-0.218,1.45,0.617,0.819,1.18 (inactive),-0.74,-1.37,-0.949,-0.604,-0.868,0.58
C=CCN1C(=O)[C@]2(O[C@H](CCn3cc([C@H](O)c4ccccc4)nn3)[C@@H]([Si](C)(C)c3ccc(OC)cc3)[C@@H]2C)c2cc(N3C(=O)c4cccc5cccc3c45)ccc21,0.755,-0.055 (inactive),1.06 (inactive),1.21 (inactive),0.6,0.374 (inactive),-0.217,0.624,0.232,-0.28,0.783,-0.168,0.195,-1.18 (inactive),0.57,-0.549,-0.795,0.187,-0.857,-0.302
